Most compounds without a hit are left out; they make up all but 1.8% or so of the library.
PTHR1 ag = activates the human parathyroid hormone receptor PTHR1; Q03431; HEK293 GP2 PTHR1 cells, GloSensor cAMP luminescence, 1 h; Potency, µM (series often up to 115 µM), for inactives: at the highest dose activation, most hits filed as activators; 410,000 compounds, 0.075% hits; AID 743266; also: nearly all actives have a fitted effect of over 55% in size
Target sequence (Q03431 whole entry, looked up): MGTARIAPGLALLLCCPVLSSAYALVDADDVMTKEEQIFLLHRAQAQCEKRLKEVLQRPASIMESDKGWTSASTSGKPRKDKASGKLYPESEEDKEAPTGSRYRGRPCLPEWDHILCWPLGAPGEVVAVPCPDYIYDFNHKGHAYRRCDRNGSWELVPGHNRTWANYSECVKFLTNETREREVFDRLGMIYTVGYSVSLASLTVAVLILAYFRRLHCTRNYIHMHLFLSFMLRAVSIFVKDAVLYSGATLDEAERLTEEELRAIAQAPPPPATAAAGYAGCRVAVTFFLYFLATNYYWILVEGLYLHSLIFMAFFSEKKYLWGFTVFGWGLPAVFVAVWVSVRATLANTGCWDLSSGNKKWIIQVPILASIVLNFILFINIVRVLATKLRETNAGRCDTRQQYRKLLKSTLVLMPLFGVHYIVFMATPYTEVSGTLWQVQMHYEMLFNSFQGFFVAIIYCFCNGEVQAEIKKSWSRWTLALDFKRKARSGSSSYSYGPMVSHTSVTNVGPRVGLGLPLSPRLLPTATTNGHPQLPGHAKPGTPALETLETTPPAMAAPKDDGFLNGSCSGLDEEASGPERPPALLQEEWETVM
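HEK-293-derived GP2 cells expressing PTHR1 and a GloSensor cAMP reporter, 3,000/well, plated overnight, given luciferin plus IBMX (each 0.5 mM as added) for 1 h at 37 °C, then compound for 1 h at 37 °C. Luminescence was read after 15 min at room temperature.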
KAT2A inh = blocks human GCN5L2 histone acetyltransferase; Q92830; GCN5L2 HAT assay, ThioGlo1 CoA-SH fluorescence; Potency, µM (highest dose often 58.9 µM), for inactives: top-dose activity change, negative = inhibition, actives largely listed as inhibitors; 390,000 compounds, 0.21% hits; AID 504327; also: % is scaled to controls: 0 for no effect and ±100 for the full control effect
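GCN5L2 (20 nM) in 50mM HEPES pH 7.5, 0.1mM EDTA, 0.01% Tween-20 preincubated 15 min with compounds at room temperature. Reaction started with H3(1-25) 75uM, acetyl-CoA 70uM, ThioGlo1 50uM; CoA-thiol fluorescence (Ex340/Em540) read at 0 and 20 min.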
GLP1R cytotox = cytotoxic in the GLP-1 receptor inverse agonist counter-screen | 410,000 compounds, 0.13% hits | HEK293 cAMP-luciferase reporter cells, luminescence, 24 h | Potency, µM (titrated, usually from 38.3 µM), inactives show top-dose activity change, negative = inhibition, hits mostly inhibitors;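 also: loss of luciferase light is scored as toxicity; % is scaled to controls: 0 for no effect and ±100 for the full control effect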
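Compound-treated cells are incubated 24 hr at 37 deg C under 5% CO2 after a 12 hour attachment period, then luciferase detection reagent is added and luminescence is measured following 12 min at room temperature; lowered signal indicates toxicity.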
GLP1R ag = activates the human GLP-1 receptor; HEK293 GLP-1R CRE-luciferase, luminescence, 4-6 h; cells express a hypersensitive GLP-1R form; AID 624172; 380,000 compounds, 0.007% hits; P43220; Potency, µM (series often up to 45.6 µM), for inactives: at the top dose activation, most hits filed as activators; also: % of control where 0% means no effect
GLP1R inv ag = GLP-1 receptor (human) inverse agonism; P43220; HEK293 GLP-1R CRE-luciferase, luminescence, 24 h; GLP-1R form is constitutively active; Potency, µM (highest dose often 38.3 µM), for inactives: at the top dose activity change, negative = inhibition, actives largely listed as inhibitors; 410,000 compounds, 1.6% hits; AID 624417; also: % is scaled to controls: 0 for no effect and ±100 for the full control effect; nearly all actives have a fitted effect of over 55% in size
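Luminescence readout: a drop in cAMP-driven luciferase signal flags inverse agonism at a constitutively active GLP-1R stably expressed in HEK293. Compound exposure lasted 24 hr at 37 deg C, 5% CO2.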
RGS4 inh = human RGS4 inhibition; Transcreener GDP fluorescence polarization, RGS4-accelerated GTP hydrolysis; Potency, µM (top dose mostly 114 µM), without a hit: top-dose activity change, negative = inhibition, hits mostly inhibitors; 390,000 compounds, 0.039% hits; also: % is scaled to controls: 0 for no effect and ±100 for the full control effect; nearly all actives have a fitted effect of over 75% in size
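MLSMR compounds (23 nl, pin-transferred) preincubated 10 min at room temperature with a 500nM (2x) first reagent, then RGS4 at 900nM (2x) plus Transcreener GDP mix added; fluorescence polarization (620/688 nm) read before and after 90 min at 30 °C.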
* = called active by the depositor; i = inactive; ? = inconclusive; . = no result given; [ ] = another dose, or the depositor's remark. Calls follow the shape of the dose curve; as a rule, active = well fitted curve in the direction sought with a large enough effect; inconclusive = small, poorly fitted or top-dose-only effect, or another doubt; inactive = no such curve, though single readings can be large; an effect the other way counts as inactive or inconclusive. Potency is read from the fitted curve at half-maximal effect.

SMILES	PTHR1 ag	KAT2A inh	GLP1R cytotox	GLP1R ag	GLP1R inv ag	RGS4 inh
CC(=O)N1CCCN(Cc2cn(-c3ccc(C)cc3)nc2-c2cccc(C)c2)CC1	-1%	37%	-15%	24%	10µM*	-2%
CCn1c2ccccc2c2cc(NC(=O)CSc3nnc(-c4cccc(OC)c4)n3N)ccc21	-4%[57.5 µM]	-1%	?	-2%	-6%	24%
COc1ccc(CNC(=O)CSCc2ccc(C)cc2)c(OC)c1	i	-1%	5%	.	-19%	-19%
O=C(O)C1Nc2c(O)cc(Cl)c([N+](=O)[O-])c2C2C=CCC12 (stereo not given)	-21%	3.2µM*	-33%	-7%	11%	?
O=C(NCCc1ccccc1)c1nnc(Cc2cccc(F)c2)o1	i	-8%	5%	.	-2%	7%
CCOC(=O)c1cc(-c2ccccc2)n(CCCC(=O)Nc2ccc(CC)cc2)c1C	-26%	-1%	-17%	.	10µM*	13%
COC(=O)c1cc(NCc2ccc3c(c2)OCO3)ccc1N1CCOCC1	-12%	-3%	6%	10%	1%	-16%
CCNC(=O)c1cccc(NC(=O)c2cc(C3CC3)nc3c2cnn3C(C)C)c1	i	-7%	-18%	12%	10µM*	-29%
CC(C)c1ccc(NC(=O)C(c2ccc3c(c2)OCO3)N2CCCCC2)cc1 (stereo not given)	-16%	-5%	-17%	-3%	4µM*	-16%
Cc1cc(N)c2cc(NC(=O)/C=C/c3ccccc3Cl)ccc2n1	i	-15%	-20%	-7%	11µM*	?
CC(C)NC(=O)c1ccc(Cn2c(=O)c3cccn3c3cccnc32)cc1	i	2%	-2%	.	10%	25%
O=C(Nc1ccccc1N1CCCCC1)C1CCN(S(=O)(=O)c2ccccc2C(F)(F)F)CC1	i	-12%	-5%	8%	7.9µM*	0%
CC(NC(=O)CCCn1c(=O)c2cccn2c2cccnc21)c1ccccc1 (stereo not given)	0%	-1%	23%	.	27%	5%
Cc1ccc(Cn2nc(C)cc2C(=O)Nc2ccc(Cl)cc2)cc1	-8%	-6%	0%	13%	4.5µM*	-6%
COc1ccc(C2NCCc3c2[nH]c2ccccc32)cc1CN1CCc2cc(OC)c(OC)cc2C1C (stereo not given)	-2%	-29%	?	10%	8.9µM*	-9%[11.4 µM]
Cc1cc(N2CCCC2=O)ccc1S(=O)(=O)NC1CCCCC1	-9%	2%	0%	22%	22%	-5%
CC1c2cc3c(cc2CCN1C(=O)c1ccc(Br)cc1)OCCCO3 (stereo not given)	-97%	2%	-25%	-9%	3.2µM*	3%
CCC(CC)C(=O)N1N=C(c2ccc(NS(C)(=O)=O)cc2)CC1c1ccc(C)cc1 (stereo not given)	i	-13%	-27%	15%	8.9µM*	0%
N#CC(C#N)=c1ccc2c(c1)NC1(CCCCC1)N=2	-88%	-3%	10µM*	0%	164%	?
COc1ccccc1C(=O)O/N=C1/CCCc2c1ccc(OC)c2[N+](=O)[O-]	i	17%	4%	7%	3%	-7%
O=C(NCc1ccccn1)c1cc(-c2ccccc2)nc2ccccc12	-22%	-3%	-5%	0%	12%	2%
COc1ccccc1N1CCN(C2CCCCC2NS(=O)(=O)c2ccccc2)CC1 (stereo not given)	i	3%	0%	-5%	10µM*	-4%
NNC(=O)c1[nH]c2ccc(Br)cc2c1-c1ccccc1	-18%	-2%	-17%	11%	?	-43%
O=S(=O)(NC(=NCc1ccccc1)c1ccc(F)cc1)c1ccc(Cl)cc1	-13%	4%	-1%	-5%	11µM*	5%
CC(C)(C)C(c1nc2ccccc2[nH]1)n1c(-c2ccsc2)nc2ccccc21 (stereo not given)	i	.	?	.	10µM*	.
SMILES	PTHR1 ag	KAT2A inh	GLP1R cytotox	GLP1R ag	GLP1R inv ag	RGS4 inh
Cc1ccc(C(C)(C)C)cc1S(=O)(=O)Nc1nc2ccccc2nc1Cl	-38%	-15%	-15%	0%	10µM*	16%
COC(=O)N/N=C/c1cn(CC(C)COc2ccccc2)c2ccccc12 (stereo not given)	-4%	-7%	-27%	-7%	10µM*	-7%
O=C(O)CCN1CCc2ccccc2C1c1ccncc1 (stereo not given)	i	-3%	-12%	-2%	9%	3%
Cc1nc2c(C(=O)NCCc3ccccc3)c[nH]n2c(=O)c1Cc1ccc(F)cc1Cl	-17%	?	-13%	-4%	?	-5%
Cc1ccc(-c2nc(CS(=O)(=O)CC(=O)N3CCCCCC3)c(C)o2)cc1	-40%	-7%	-11%	3%	10µM*	23%
c1ccc(-c2nnsc2-c2ccccc2)cc1	-16%	-1%	-4%	-2%	?	8%
O=C(Cc1ccccc1)Nc1ccc(NC(=O)C2CCCCC2)nc1	i	-1%	-16%	5%	7.1µM*	-31%
O=C(NCc1ccc(F)cc1)c1cc(-c2cccs2)on1	-6%[57.5 µM]	-3%	-4%	-11%	0%	-3%
COc1ccc2cc(C(=O)C3CCCN(Cc4cccc(C)n4)C3)ccc2c1 (stereo not given)	-2%	2%	3.2µM*	11%	4.5µM*	12%
COc1ccc(C(=O)C2CCCN(Cc3c(O)cccc3OC)C2)cc1OC (stereo not given)	i	1%	-20%	23%	17%	-7%
CC(C)(C)c1nn(-c2ccccc2)c2[nH]c(=O)c(CNCc3ccco3)cc12	i	6%	-6%	2%	-27%	-13%[11.4 µM]
O=C(C1CCN(CCCc2ccccc2)CC1)N(CCc1ccccc1)Cc1ccccc1	-16%	2%	?	-2%	10µM*	7%
CC(=O)Nc1ccc(S(=O)(=O)NCC2CCC(C(=O)NCc3ccccc3Cl)CC2)cc1 (stereo not given)	i	-13%	10%	.	3%	1%

Screening results (PubChem)
